The OligoGym collection

Target: FAM55C
Test: pooled miR-30 sensor sort-seq; sequence = guide strand
Conditions: shRNA
Further: reference of the scale not given here.

Sequence | sensor-assay potency score (higher = more potent)
TAAGCTACAAACACTCTACTAC | 0.449
TAGTTTCAGAAATTCTTCCTGA | 0.381
TTTGGTTTGAAGCAGAACCAGG | -1.09
TTCAAGATGACAAAGTAGCTGG | 0.358
TTAGTTTCTTTTATTCTCCTGG | 0.337
TATAATATCGTAGCATTCTTTA | -1.01
TTAAACTCCACTAAATCTGGAA | -0.0245
TTGAGATAGTTCTAGACTGTTA | -0.125
TTTATCTTCCTGTAAGCGCTGA | 0.412
TTACACAAAAGTCAATTCCTAA | -0.448
TTTCTTTGTAAGCACTCTGTAA | -0.921
AAACACTCTACTACCAACCAAA | -0.932

Target: FAM57A
Test: as above
Conditions: shRNA

Sequence | sensor-assay potency score (higher = more potent)
TGCACCGAGGAAACCAGCCTGG | -1.21
TTCGACTTAGGAAGTTTCGAAG | -0.637
ATCATCACGCAGTCGGTGCGGC | -0.575
TAGGAAGTTTCGAAGAGTGAGG | -0.893
TGATGTGTGATCATGAGGCGGT | 0.245
TAGGACCAGTACATGAAGGGGA | 0.407
TTTAGCTGAATCAGAACCCTGC | 0.947
ATCACGTCGTCGCAGGAGCGAA | -1.8
TTTCGACTTAGGAAGTTTCGAA | -0.112
TTGGGGAGTGTCAAAGAGCCGG | -1.25
TTGCAGTAGAATGGGATGCTGA | -0.668
TTGGAGCAGGCTTAGTCCCTGC | -0.863

Target: FAM58A
Test: as above
Conditions: shRNA

Sequence | sensor-assay potency score (higher = more potent)
TTGGTCTCGCAAAAGAACTTAT | -0.839
TTGATGATGTCACGAGTCCGCA | -0.773
TCTCGCAAAAGAACTTATGGTA | -0.0793
TAGTGGAGCAGGTACTTGTGTG | -1.12
TTGGACACATTGATGATGTCAC | -0.0439
TTGTAGTCAAAGTCCTCTCAAA | -0.91
TTGAAGACATGGCAATCAGGTA | -0.548
TTGGGTTAAAGTACCTGTTGGA | 0.579
ATTGATGATGTCACGAGTCCGC | -0.413
TATGGTAAATGGTGCAAGCAGT | -0.754
ATCGATTTCATGACTTTCCTTT | 0.417
TAGGGATTCAGTCTCATCGATT | -1.22
